Test results as given in ChEMBL document CHEMBL3988442, “University of Dundee, Small-Polar-MMV Screening Library” (2021).
For some of these results: Results with a measured potency or affinity are listed apart.

Columns and labels:
Design in all cases: scale not given: direction of the effect not stated beside the values
[1] = molecular target: Protein translocase subunit SecA (Escherichia coli (strain K12)) (UniProt P10408); assay: Assay to Identify E. coli SecA ATPase Inhibitors; assay type: functional; details: 30 µM
Chain of Protein translocase subunit SecA (Escherichia coli (strain K12)) (P10408 whole entry): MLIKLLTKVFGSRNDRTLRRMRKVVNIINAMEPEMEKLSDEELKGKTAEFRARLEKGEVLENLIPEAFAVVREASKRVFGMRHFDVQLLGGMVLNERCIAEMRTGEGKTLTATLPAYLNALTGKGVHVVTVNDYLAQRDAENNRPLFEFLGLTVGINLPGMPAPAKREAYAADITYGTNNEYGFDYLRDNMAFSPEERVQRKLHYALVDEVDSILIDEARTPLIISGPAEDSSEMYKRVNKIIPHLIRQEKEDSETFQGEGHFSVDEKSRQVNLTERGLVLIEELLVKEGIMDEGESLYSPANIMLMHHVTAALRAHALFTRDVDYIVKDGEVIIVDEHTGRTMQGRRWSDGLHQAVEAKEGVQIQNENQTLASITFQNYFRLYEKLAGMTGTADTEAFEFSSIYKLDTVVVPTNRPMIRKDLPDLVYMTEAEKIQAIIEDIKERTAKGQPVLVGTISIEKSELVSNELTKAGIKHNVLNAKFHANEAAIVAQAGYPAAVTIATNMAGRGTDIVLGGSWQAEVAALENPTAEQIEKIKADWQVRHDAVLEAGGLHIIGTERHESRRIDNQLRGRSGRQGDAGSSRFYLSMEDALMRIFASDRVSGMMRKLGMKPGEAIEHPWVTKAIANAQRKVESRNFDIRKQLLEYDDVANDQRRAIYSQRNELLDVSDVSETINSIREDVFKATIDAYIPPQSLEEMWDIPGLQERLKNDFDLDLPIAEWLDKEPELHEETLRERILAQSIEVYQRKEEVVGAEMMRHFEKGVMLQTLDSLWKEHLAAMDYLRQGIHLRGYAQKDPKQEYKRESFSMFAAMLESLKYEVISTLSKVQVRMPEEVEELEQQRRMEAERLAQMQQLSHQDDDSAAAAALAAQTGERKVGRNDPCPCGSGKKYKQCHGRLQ

[2] = molecular target: T1, Ubiquitin-activating enzyme e1, putative (Leishmania donovani (strain BPK282A1)) (UniProt E9BSI1); assay: Leishmania donovani Ubiquitin Activating Enzyme (LdE1); assay type: functional; details: 30 µM
T1 sequence (whole entry): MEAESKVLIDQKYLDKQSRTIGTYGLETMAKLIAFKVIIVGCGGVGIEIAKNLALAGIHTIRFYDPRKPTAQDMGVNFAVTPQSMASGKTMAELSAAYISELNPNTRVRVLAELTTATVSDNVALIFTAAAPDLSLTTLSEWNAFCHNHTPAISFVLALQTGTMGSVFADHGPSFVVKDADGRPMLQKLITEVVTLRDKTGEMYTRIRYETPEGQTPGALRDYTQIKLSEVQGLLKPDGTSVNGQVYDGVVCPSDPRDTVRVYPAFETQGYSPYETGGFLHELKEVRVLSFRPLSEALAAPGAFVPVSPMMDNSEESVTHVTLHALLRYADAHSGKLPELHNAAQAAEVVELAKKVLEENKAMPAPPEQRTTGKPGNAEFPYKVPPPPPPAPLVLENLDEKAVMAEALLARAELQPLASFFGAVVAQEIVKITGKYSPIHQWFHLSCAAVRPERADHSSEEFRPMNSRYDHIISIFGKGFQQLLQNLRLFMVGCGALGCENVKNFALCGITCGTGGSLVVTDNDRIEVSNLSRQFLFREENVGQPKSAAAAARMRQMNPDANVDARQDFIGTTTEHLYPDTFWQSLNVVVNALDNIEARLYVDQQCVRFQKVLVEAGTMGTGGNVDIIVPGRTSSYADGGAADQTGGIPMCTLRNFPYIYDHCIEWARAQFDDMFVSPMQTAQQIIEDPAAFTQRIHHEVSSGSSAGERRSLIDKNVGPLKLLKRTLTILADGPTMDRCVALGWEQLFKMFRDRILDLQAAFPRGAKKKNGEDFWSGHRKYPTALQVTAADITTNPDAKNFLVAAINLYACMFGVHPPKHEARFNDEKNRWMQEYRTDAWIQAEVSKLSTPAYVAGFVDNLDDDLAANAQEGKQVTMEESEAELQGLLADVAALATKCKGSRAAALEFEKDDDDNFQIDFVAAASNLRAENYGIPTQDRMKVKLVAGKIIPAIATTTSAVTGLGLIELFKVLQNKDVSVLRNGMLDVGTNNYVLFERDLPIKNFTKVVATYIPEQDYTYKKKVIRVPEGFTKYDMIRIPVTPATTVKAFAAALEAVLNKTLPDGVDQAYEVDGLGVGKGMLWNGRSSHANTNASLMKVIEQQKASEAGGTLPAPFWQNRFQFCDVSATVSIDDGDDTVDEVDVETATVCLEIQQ

[3] = molecular target: AMP-activated protein kinase, AMPK (Homo sapiens) (UniProt P54646+O43741+P54619+Q9UGJ0+Q9Y478+Q13131+Q9UGI9); assay: AMP-dependent Kinase enzyme assay. An in vitro enzyme assay that detects ADP turnover that is directly proportional to AMPK activity. This uses naive AMPK that is activated during the assay with MK-8722; assay type: functional; details: 30 µM
[4] = molecular target: Sialic acid-binding Ig-like lectin 9 (Homo sapiens) (UniProt Q9Y336); assay: Hs-Siglec9 ALPHAscreen SOP 20170721; details: 10 µM
Chain of Sialic acid-binding Ig-like lectin 9 (Homo sapiens) (Q9Y336 whole entry): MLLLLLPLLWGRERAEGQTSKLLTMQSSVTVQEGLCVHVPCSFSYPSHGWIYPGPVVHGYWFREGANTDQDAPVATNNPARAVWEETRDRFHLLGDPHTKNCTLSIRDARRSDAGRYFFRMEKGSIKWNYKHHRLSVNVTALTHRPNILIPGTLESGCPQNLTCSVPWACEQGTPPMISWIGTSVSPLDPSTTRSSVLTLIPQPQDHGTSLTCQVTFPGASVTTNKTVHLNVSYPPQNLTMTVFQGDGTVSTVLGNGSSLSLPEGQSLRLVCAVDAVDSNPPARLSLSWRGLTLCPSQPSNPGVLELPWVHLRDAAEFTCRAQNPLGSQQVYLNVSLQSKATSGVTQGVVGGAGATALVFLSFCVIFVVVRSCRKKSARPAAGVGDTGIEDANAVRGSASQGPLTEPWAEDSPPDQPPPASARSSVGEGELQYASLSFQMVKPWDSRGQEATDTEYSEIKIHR

Trypanosoma cruzi = assay: Trypanosoma cruzi phosphomannomutase and mannose-1-phosphate guanylyltransferase assay; assay type: functional; details: 10 µM
[5] = molecular target: T2, Arginase-2, mitochondrial (Homo sapiens) (UniProt P78540); assay: in vitro enzyme assay to detect the production of urea directly proportional to the activity of Arginase II; assay type: functional; details: 33.3 µM; also: in the data most compounds retested in dose-response had high values
T2 sequence (whole entry): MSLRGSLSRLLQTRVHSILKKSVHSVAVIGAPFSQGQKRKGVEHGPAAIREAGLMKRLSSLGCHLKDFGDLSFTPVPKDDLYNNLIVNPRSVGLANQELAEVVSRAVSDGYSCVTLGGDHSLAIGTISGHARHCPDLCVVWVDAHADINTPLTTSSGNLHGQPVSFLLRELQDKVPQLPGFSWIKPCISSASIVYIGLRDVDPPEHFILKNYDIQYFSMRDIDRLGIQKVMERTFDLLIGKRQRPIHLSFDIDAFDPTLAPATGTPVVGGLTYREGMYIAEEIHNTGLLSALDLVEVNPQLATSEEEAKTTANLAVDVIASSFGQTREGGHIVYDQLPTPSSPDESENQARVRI

[6] = molecular target: T3, Proteasome subunit beta (Trypanosoma cruzi) (UniProt O96673); assay: Trypanosoma cruzi proteasome chymotrypsin-like activity (TcProtChymo) assay.; also: in the data most compounds retested in dose-response had high values; assay type: functional; details: 9.37 µM
T3 sequence (whole entry): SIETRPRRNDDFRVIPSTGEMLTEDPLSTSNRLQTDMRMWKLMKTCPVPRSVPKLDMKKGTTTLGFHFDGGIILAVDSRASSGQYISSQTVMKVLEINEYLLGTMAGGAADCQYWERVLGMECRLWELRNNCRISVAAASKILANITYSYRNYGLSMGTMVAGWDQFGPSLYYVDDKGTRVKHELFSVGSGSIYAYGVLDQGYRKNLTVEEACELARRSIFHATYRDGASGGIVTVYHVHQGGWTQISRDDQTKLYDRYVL

Homo sapiens = species on record: Homo sapiens; assay: To identify inhibition of the IFN signalling (Jak-Stat) pathway via expression of an eGFP reporter gene under the control of an IFN-stimulated response element (ISRE) containing MxA promoter.; assay type: functional; details: 30 µM
[7] = molecular target: T4, Tyrosyl-tRNA synthetase, putative (Trypanosoma cruzi (strain CL Brener)) (UniProt Q4DSP6); assay: Trypanosoma cruzi tyrosyl tRNA synthetase (TcYRS) _High Tyrosine SOP; assay type: functional; details: 30 µM; also: in the data most compounds retested in dose-response had high values
T4 sequence (whole entry): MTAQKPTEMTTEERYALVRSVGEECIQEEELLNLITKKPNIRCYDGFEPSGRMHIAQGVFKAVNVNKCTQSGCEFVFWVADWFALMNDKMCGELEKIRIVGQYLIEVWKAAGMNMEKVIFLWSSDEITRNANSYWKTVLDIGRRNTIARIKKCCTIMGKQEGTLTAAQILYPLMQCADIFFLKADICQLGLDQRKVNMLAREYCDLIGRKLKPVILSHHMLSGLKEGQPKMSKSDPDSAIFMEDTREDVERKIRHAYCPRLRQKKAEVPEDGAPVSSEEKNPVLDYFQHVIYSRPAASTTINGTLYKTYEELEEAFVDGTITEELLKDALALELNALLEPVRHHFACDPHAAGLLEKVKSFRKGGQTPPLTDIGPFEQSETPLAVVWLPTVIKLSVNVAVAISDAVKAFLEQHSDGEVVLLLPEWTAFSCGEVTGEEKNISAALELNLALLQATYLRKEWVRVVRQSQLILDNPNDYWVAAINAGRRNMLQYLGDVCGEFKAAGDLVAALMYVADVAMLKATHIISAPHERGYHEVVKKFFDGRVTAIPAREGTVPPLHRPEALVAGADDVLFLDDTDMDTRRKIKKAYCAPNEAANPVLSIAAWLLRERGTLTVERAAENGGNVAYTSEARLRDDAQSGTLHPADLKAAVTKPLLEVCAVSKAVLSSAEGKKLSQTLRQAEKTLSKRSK

[8] = molecular target: T4, Tyrosyl-tRNA synthetase, putative (Trypanosoma cruzi (strain CL Brener)); assay: Trypanosoma cruzi tyrosyl tRNA synthetase (TcYRS) SOP; assay type: functional; details: 30 µM
[9] = molecular target: Chromo domain-containing protein 1 (Saccharomyces cerevisiae (strain ATCC 204508 / S288c) (Baker's yeast)) (UniProt P32657); assay: ScCHD-1 Enzyme Inhibition Assay; assay type: functional; details: 30 µM; also: in the data most compounds retested in dose-response had high values
Chain of Chromo domain-containing protein 1 (Saccharomyces cerevisiae (strain ATCC 204508 / S288c) (Baker's yeast)) (P32657 whole entry, the tested form may be a part): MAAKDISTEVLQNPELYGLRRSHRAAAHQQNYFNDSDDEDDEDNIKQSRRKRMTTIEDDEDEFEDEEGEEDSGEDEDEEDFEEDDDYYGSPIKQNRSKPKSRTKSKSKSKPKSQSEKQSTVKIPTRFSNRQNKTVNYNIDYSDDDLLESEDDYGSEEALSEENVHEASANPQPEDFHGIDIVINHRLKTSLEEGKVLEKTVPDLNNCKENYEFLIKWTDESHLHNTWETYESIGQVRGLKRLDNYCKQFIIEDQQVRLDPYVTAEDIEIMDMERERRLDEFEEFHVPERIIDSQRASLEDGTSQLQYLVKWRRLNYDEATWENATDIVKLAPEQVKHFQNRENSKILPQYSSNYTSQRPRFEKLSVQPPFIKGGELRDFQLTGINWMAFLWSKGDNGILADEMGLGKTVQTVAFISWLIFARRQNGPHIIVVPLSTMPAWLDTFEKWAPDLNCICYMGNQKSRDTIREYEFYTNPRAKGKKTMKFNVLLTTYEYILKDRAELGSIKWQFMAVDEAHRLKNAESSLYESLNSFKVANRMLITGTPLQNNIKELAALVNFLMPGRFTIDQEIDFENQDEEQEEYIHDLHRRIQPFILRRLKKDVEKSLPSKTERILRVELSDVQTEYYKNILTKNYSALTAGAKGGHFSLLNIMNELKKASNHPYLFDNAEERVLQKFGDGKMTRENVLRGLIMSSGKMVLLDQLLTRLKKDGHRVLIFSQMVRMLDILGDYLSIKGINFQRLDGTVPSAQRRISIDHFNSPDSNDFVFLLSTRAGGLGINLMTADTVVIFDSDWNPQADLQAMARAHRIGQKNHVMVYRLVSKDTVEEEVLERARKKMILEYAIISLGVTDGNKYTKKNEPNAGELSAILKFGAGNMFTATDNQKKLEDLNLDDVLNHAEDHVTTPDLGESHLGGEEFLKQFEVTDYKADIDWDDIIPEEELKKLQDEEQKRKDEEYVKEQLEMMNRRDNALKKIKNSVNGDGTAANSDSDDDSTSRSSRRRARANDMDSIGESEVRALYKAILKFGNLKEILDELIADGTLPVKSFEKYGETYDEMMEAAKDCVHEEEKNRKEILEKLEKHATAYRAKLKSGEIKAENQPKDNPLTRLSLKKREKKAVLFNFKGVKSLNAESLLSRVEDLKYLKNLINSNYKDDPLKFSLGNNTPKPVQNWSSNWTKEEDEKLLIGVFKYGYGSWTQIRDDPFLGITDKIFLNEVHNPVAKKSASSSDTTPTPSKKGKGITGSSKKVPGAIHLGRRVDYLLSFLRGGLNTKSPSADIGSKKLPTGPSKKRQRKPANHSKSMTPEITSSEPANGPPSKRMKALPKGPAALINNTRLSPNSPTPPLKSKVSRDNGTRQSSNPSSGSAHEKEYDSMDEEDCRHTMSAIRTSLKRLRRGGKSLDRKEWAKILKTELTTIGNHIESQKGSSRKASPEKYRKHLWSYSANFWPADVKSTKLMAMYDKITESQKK

**Q.** Which results are given for `O=C(CCc1c[nH]cn1)N1CC[C@@H](c2ccc3ccccc3c2)[C@H](O)C1`?
**A.** Percent Effect [1]: -5.41%; Percent Effect [2]: 10.7%; Percent Effect [3]: -4.75%; Percent Effect [4]: 24.9%; Percent Effect (Trypanosoma cruzi): 5.16%; Percent Effect [5]: 8.85%; Percent Effect [6]: 9.77%; Percent Effect (Homo sapiens): 15.3%; Percent Effect [7]: 7.1%; Percent Effect [8]: 13.6%; Percent Effect [9]: 106%

**Q.** What does the source list for `CCOCCCC(=O)NCc1cn2cc(Br)ccc2n1`?
**A.** Percent Effect [1]: -1.32%; Percent Effect [2]: 7.89%; Percent Effect [3]: 1.23%; Percent Effect [4]: -4.68%; Percent Effect (Trypanosoma cruzi): -1.66%; Percent Effect [5]: 0%; Percent Effect [6]: 24.1%; Percent Effect (Homo sapiens): -9.79%; Percent Effect [7]: 6.38%; Percent Effect [8]: 15.6%; Percent Effect [9]: -2.98%

**Q.** How did the Percent Effect [1] turn out when `Cc1cc(CN(C)C(=O)C2CCS(=O)(=O)C2)no1` (stereo not drawn) was run?
**A.** Its Percent Effect is 0.281%.

**Q.** And the Percent Effect [2]?
**A.** Its Percent Effect is 18.2%.

**Q.** And the Percent Effect [3]?
**A.** The Percent Effect was -1.29%.

**Q.** And the Percent Effect [4]?
**A.** The Percent Effect was -9.12%.

**Q.** And the Percent Effect (Trypanosoma cruzi)?
**A.** The Percent Effect was 4.21%.

**Q.** And the Percent Effect [5]?
**A.** Its Percent Effect is 2.74%.

**Q.** What about the Percent Effect [6] of the same compound?
**A.** The Percent Effect was 14%.

**Q.** And the Percent Effect (Homo sapiens)?
**A.** Its Percent Effect is 31.4%.

**Q.** What about the Percent Effect [7] of the same compound?
**A.** The Percent Effect was 5.71%.

**Q.** And the Percent Effect [8]?
**A.** The Percent Effect was 21.2%.

**Q.** What about the Percent Effect [9] of the same compound?
**A.** The Percent Effect was -8.16%.

**Q.** How did the Percent Effect [1] turn out when `Cn1cc(CN2CCCn3cnc(COCC4CC4)c3C2)cn1` was run?
**A.** The Percent Effect was -4.51%.

**Q.** What about the Percent Effect [2] of the same compound?
**A.** Its Percent Effect is 8%.

**Q.** What about the Percent Effect [3] of the same compound?
**A.** The Percent Effect was -1.37%.

**Q.** What about the Percent Effect [4] of the same compound?
**A.** The Percent Effect was 1.51%.

**Q.** What about the Percent Effect (Trypanosoma cruzi) of the same compound?
**A.** Its Percent Effect is 6.95%.

**Q.** What about the Percent Effect [5] of the same compound?
**A.** The Percent Effect was -55.7%.

**Q.** What about the Percent Effect [6] of the same compound?
**A.** Its Percent Effect is 7.69%.

**Q.** And the Percent Effect (Homo sapiens)?
**A.** Its Percent Effect is -4.29%.

**Q.** What about the Percent Effect [7] of the same compound?
**A.** The Percent Effect was 4.17%.

**Q.** And the Percent Effect [8]?
**A.** The Percent Effect was 15%.

**Q.** What about the Percent Effect [9] of the same compound?
**A.** The Percent Effect was -7.64%.

**Q.** What does the source list for `CC(C)OCc1ccc(CNC(=O)CC(F)(F)F)cc1`?
**A.** Percent Effect [1]: -5.75%; Percent Effect [2]: 21.1%; Percent Effect [3]: -5.14%; Percent Effect [4]: -0.714%; Percent Effect (Trypanosoma cruzi): 3.83%; Percent Effect [5]: 0.719%; Percent Effect [6]: 3.98%; Percent Effect (Homo sapiens): 6.56%; Percent Effect [7]: 8.37%; Percent Effect [8]: 23.5%; Percent Effect [9]: -9.86%

**Q.** Which results are given for `CCCc1noc(CN(C)C(=O)C2COc3ccccc3C2)n1` (stereo not drawn)?
**A.** Percent Effect [1]: -2.56%; Percent Effect [2]: 7.79%; Percent Effect [3]: -0.0483%; Percent Effect [4]: 4.75%; Percent Effect (Trypanosoma cruzi): -3.25%; Percent Effect [5]: -30.3%; Percent Effect [6]: 14.1%; Percent Effect (Homo sapiens): -15.6%; Percent Effect [7]: 5.38%; Percent Effect [8]: 16.1%; Percent Effect [9]: -3.26%

**Q.** `N#Cc1cccc(S(=O)(=O)NC2CCN(Cc3ccccc3)C2=O)c1` (stereo not drawn) was tested. Which Percent Effect [1] did it give?
**A.** Its Percent Effect is -2.71%.

**Q.** And the Percent Effect [2]?
**A.** The Percent Effect was 12.7%.

**Q.** What about the Percent Effect [3] of the same compound?
**A.** The Percent Effect was 0.264%.

**Q.** What about the Percent Effect [4] of the same compound?
**A.** The Percent Effect was 4.28%.

**Q.** What about the Percent Effect (Trypanosoma cruzi) of the same compound?
**A.** The Percent Effect was -4.44%.

**Q.** What about the Percent Effect [5] of the same compound?
**A.** The Percent Effect was -6.84%.

**Q.** And the Percent Effect [6]?
**A.** Its Percent Effect is 2.21%.

**Q.** And the Percent Effect (Homo sapiens)?
**A.** Its Percent Effect is 1.05%.

**Q.** And the Percent Effect [7]?
**A.** The Percent Effect was 3.45%.

**Q.** What about the Percent Effect [8] of the same compound?
**A.** Its Percent Effect is 11.4%.

**Q.** What about the Percent Effect [9] of the same compound?
**A.** Its Percent Effect is -7.32%.

**Q.** How did the Percent Effect [1] turn out when `Cn1cnnc1C1CCCN(C(=O)NCc2ccc3c(c2)OCO3)C1` (stereo not drawn) was run?
**A.** The Percent Effect was -5.4%.

**Q.** What about the Percent Effect [2] of the same compound?
**A.** Its Percent Effect is -10.4%.

**Q.** And the Percent Effect [3]?
**A.** The Percent Effect was -2.19%.

**Q.** And the Percent Effect [4]?
**A.** The Percent Effect was -7.32%.

**Q.** What about the Percent Effect (Trypanosoma cruzi) of the same compound?
**A.** Its Percent Effect is 3.43%.

**Q.** And the Percent Effect [5]?
**A.** The Percent Effect was -12.8%.

**Q.** And the Percent Effect [6]?
**A.** Its Percent Effect is 11.2%.

**Q.** What about the Percent Effect (Homo sapiens) of the same compound?
**A.** The Percent Effect was -5.11%.

**Q.** And the Percent Effect [7]?
**A.** Its Percent Effect is 9.52%.

**Q.** And the Percent Effect [8]?
**A.** Its Percent Effect is 23.5%.

**Q.** And the Percent Effect [9]?
**A.** Its Percent Effect is -12.6%.
